# Test results reported in PubChem BioAssay AID493200 (National Center for Advancing Translational Sciences (NCATS), 2011).
# Results filed as inconclusive are left out. Calls of active or inactive are those of the source. Calls come from the whole dose curve; as a rule, active = well fitted activation curve with a large enough effect; inconclusive = small, poorly fitted or top-dose-only effect; inactive = no such curve, though single readings can be large or run the other way.
# Assay: qHTS Assay for Rab9 Promoter Activators: Initial hit validation from the primary screen; for activation: % of control where 0% means no effect
# Conditions: Huh7 Rab9 promoter luciferase reporter, 24 h; series mostly up to 46.1 µM; activation: at the top concentration
# Procedure, shortened: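 Luciferase signal, read 10 min after Amplite reagent, reports Rab9 promoter activation. Compounds in DMSO were applied for 24 h at 37C to Rab9-luciferase Huh7 cells, pre-incubated 2 h in reduced-serum medium with 10% FBS.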
# Potency is the fitted concentration of half-maximal effect.
SMILES,activation,Potency
COc1ccc(NC(=O)CN(C)C(=O)c2ccc(=O)[nH]c2)cc1,1.74% (inactive),
CCOC(=O)c1ccc(-c2nnc(-c3ccc(Cl)cc3Cl)o2)cc1,,705 nM (active)
CC1CN(C(=O)c2ccncc2)CC(C)O1 (configuration not stated),-3.44% (inactive),
CCC(=O)N1c2ccccc2NC2=C(C(=O)CCC2)C1c1ccc(N(C)C)cc1 (configuration not stated),-5.08% (inactive),
O=C(NCCc1c[nH]c2ccccc12)C(=O)NCC(c1ccco1)N1CCN(c2ccccc2F)CC1 (configuration not stated),-1.77% (inactive),
COC(=O)c1cn(NC(=O)C2CCCCC2)c(=O)c2ccccc12,-5.53% (inactive),
COc1ccc(NC(=O)Nc2ccc(Cc3ccncc3)cc2)cc1OC,-23.6% (inactive),
O=C(CCNC(=O)c1ccc(Br)o1)NCc1ccc(Cl)cc1,0.0639% (inactive),
OCCC1CN(Cc2nc3ccccc3s2)CCN1C1CCCC1 (configuration not stated),-5.07% (inactive),
CC1(C)CC(=O)c2c(O)c(-c3ccccc3)c(=O)n(-c3ccccc3)c2C1,-6.27% (inactive),
Cc1nn(CCCC(=O)NCc2ccc(F)cc2)c(C)c1[N+](=O)[O-],1.2% (inactive),
Cn1c(CCN2CCN(c3ccccc3)CC2)nc2cc(NC(=O)c3ccco3)ccc21,-5.18% (inactive),
CCCCn1c(Nc2ccc(OC)cc2)nc2ccccc21,5.74% (inactive),
Nc1nc(SCCO)[nH]c(=O)c1NC(=O)c1ccco1,6.14% (inactive),
NCCOc1ccccc1-c1ccccc1,-3.52% (inactive),
Cc1nc(SCC(=O)NC(=O)NC(C)(C)C)nc(C)c1C,-2.54% (inactive),

SMILES,activation,Potency
CCOc1ccc(CNC(=O)C2CCCN(S(C)(=O)=O)C2)cc1OC (configuration not stated),6.63% (inactive),
Cc1cccc(C)c1NC(=O)Nc1cccs1,-4.81% (inactive),
COC(=O)c1sccc1NC(=S)OC,-1.18% (inactive),
CC(C)(C)C(=O)N/C(N)=N/c1nc2ccccc2o1,,628 nM (active)
O=C(O)C1=CC[C@@H](c2ccc(Cl)cc2)N(S(=O)(=O)c2ccc(Cl)cc2)[C@H]1c1ccccc1,-13.5% (inactive),
Cc1ccc(NC(=O)NC(=O)c2ccccc2)cc1F,,445 nM (active)
CCOC(=O)c1ccc(NC(=O)Oc2cc(C)c(Cl)cc2C(C)C)cc1,3.5% (inactive),
Cc1ccc(C)c(Nc2cc(C)nc3ncnn23)c1,-2.73% (inactive),
CCN(CC(=O)N(CC(C)C)c1c(N)n(CC(C)C)c(=O)[nH]c1=O)Cc1nc2ccccc2c(=O)[nH]1,3.7% (inactive),
CCc1cc2c(N=Nc3c(O)[nH]c4ccccc34)ncnc2s1,9.06% (inactive),
O=C(CCCC(=O)N(CC(=O)NC1CCCCC1)c1cccc(F)c1)Nc1ccccn1,-0.895% (inactive),
CC(=O)Nc1ccc(NC(=O)COc2ncnc3ccccc23)cc1,4% (inactive),
COCCn1c(SCc2ccc(C(=O)OC)o2)nc2cc(Cl)ccc2c1=O,-6.53% (inactive),
CCOc1ccc(S(=O)(=O)NCc2ccccc2)cc1C(N)=O,-17.8% (inactive),
CC(C)CC(=O)N1CCN(c2ccc(NC(=O)c3ccco3)cc2)CC1,15.4% (inactive),
CCC(=O)NC(=S)Nc1ccc(N2CCOCC2)cc1,,39700 nM (active)
